Screening data: PubChem, National Center for Advancing Translational Sciences (NCATS)
AMA1-RON2 inh: qHTS for Inhibitors of AMA1-RON; Towards Development of Antimalarial Drug Lead: Primary Screen; actives 0.2% (n = 360,000); Potency, µM (doses to about 58.2 µM), inactives show top-dose activity change, negative = inhibition, actives largely listed as inhibitors; AlphaScreen AMA1-biotinylated RON2 peptide binding; Plasmodium falciparum AMA1 (3D7) - RON2 peptide interaction;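 note: potency is the fitted concentration of half-maximal effect; 0% = vehicle wells and -100% = peptide control; nearly all actives have a fitted effect of over 45% in size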
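AMA1 (3D7) with his tag at 25 nM final met compounds first, then biotinylated RON2 peptide at 25 nM; detection used donor plus acceptor beads, 10 µg/mL apiece, read by AlphaScreen after 30 min at room temperature.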
Shiga inhibitor: A qHTS for Small Molecule Inhibitors of Shiga Toxin. Vero cells, Shiga toxin protein synthesis inhibition reporter. inhibition, % at 38.7 µM. actives 9.2% (n = 290,000). AID 2315, 2010; in the data active = inhibition mostly above about 28%, no sharp cut-off; inactive = mostly below about 43%; note: 0% is about no effect
Pf growth 96h: Primary qHTS for delayed death inhibitors of the malarial parasite plastid, 96 hour incubation | P. falciparum luciferase reporter growth, 96 h | Potency, µM (titrated, usually from 28.7 µM), for inactives: top-dose activity change, negative = inhibition, most hits filed as inhibitors | actives 6.9% (n = 320,000); note: potency is the fitted concentration of half-maximal effect; % is set by controls: 0 for no effect and ±100 for the full control effect
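Cell-based qHTS: luciferase-tagged P. falciparum in erythrocytes (2% hematocrit, 0.05% parasitemia final) incubated with compounds for 96 hours, 37 C, 5% CO2; luciferase detection reagent then added and luminescence measured.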
Pf growth 48h: Primary qHTS for delayed death inhibitors of the malarial parasite plastid, 48 hour incubation | P. falciparum luciferase growth in erythrocytes, 48 h | Potency, µM (titrated, usually from 28.7 µM), for the others: at the top dose activity change, negative = inhibition, actives largely listed as inhibitors | actives 5.9% (n = 310,000) | AID 504832, 2011; note: potency is the fitted concentration of half-maximal effect; % is set by controls: 0 for no effect and ±100 for the full control effect
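Luminescence readout; reporter = integrated firefly luciferase in P. falciparum. RBC culture at 2% hematocrit, 0.1% parasitemia final, 37 C/5% CO2; decreased signal taken as growth inhibition.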
Cycloheximide cs: Cycloheximide Counterscreen for Small Molecule Inhibitors of Shiga Toxin | cell reporter, cycloheximide protein synthesis inhibition counterscreen | actives 12% (n = 300,000) | max response, %; in the data active = max response mostly above about 13%, no sharp cut-off; inactive = mostly below about 14%; note: read at 38.3 µM for the half of the compounds with a filed dose; 0% is about no effect
SARS PLpro yeast: qHTS of Yeast-based Assay for SARS-CoV PLP; actives 0.19% (n = 330,000); S. cerevisiae expressing SARS-CoV PLpro, growth rescue; Potency, µM (doses to about 32.9 µM), for the others: at the top dose activity, positive = growth rescue, usual class: activators; calls by dose curve; note: potency is the fitted concentration of half-maximal effect; 0% is about no effect; nearly all actives have a fitted effect of over 55% in size
The depositor's hits bear a star; ? = inconclusive; . = not tested or not shown; [ ] = remark or other dose. A selection: hits, their analogues and other compounds. The true share with any hit is near 19%. Unless noted, calls come from the whole dose curve; as a rule, active = well fitted curve in the direction sought with a large enough effect; inconclusive = small, poorly fitted or top-dose-only effect, or another doubt; inactive = no such curve, though single readings can be large; an effect the other way counts as inactive or inconclusive.

SMILES	AMA1-RON2 inh	Shiga inhibitor	Pf growth 96h	Pf growth 48h	Cycloheximide cs	SARS PLpro yeast
CCC(=O)OCCCCCCOc1ccc(C(=O)O)cc1	8.2%	-5.1	29.8%	-9.2%	1.3	-13.7%
CCn1nc(C)c(NS(=O)(=O)c2ccccc2)c1C	3.6%	-29.2	50.5%	.	-2.4	3.8%
CCCN(C(=O)COC(=O)c1[nH]c(C)c(C(=O)OC)c1C)c1c(N)n(Cc2ccccc2)c(=O)[nH]c1=O	-2.1%	.	?	14.7µM*	.	3.5%
COc1cc(/C=N\NC(=O)CNC(=O)C2COc3ccccc3O2)ccc1O (stereo not drawn)	8.8%	-8.2	23.8%	2.1%	0.8	10.2%
O=C(N/N=C/C1CCCCC1)c1ccccn1	116.9%	165.8*	119.1%	142.7%	48.6*	-0.8%
Cc1ccc(Nc2nc(N)nc(CN3CCN(Cc4ccc5c(c4)OCO5)CC3)n2)c(C)c1	23.7%	-5.1	?	11.7µM*	7.5	3.0%
Cc1ccc(Nc2nnc(SCC(=O)NCc3ccco3)s2)cc1	-9.9%	46.1	?	5.86µM*	16.9	7.9%
CC1CCN(C(=O)COC(=O)CSc2ccc(C(N)=O)cc2[N+](=O)[O-])CC1	-17.1%	.	8.0%	4.7%	.	13.7%
CCOC(=O)c1cccc(NC(=O)CSc2nnc(COc3ccccc3C)o2)c1	12.2%	-9.1	7.38µM*	0.0%	4.0	-1.8%
Cc1cccc(C(=O)NNC(=O)c2cccc(C)c2)c1	8.0%	3.0	9.2%	7.5%	8.3	-10.0%
COc1ccc(C2/C=C\CN(C(=O)C3CC3)[C@H](Cc3ccccc3)C(=O)N2Cc2ccc(F)cc2)cc1 (stereo partly drawn)	-10.6%	-4.0	?	10.4µM*	-4.1	-11.2%
CC(=O)Oc1cccc(NC(=O)c2cccc(C(=O)Nc3cccc(OC(C)=O)c3)c2)c1	-6.2%	.	?	4.2%	-2.1	1.0%
CN(C(=O)COC(=O)CNC(=O)c1ccc(C(C)(C)C)cc1)c1c(N)n(Cc2ccccc2)c(=O)[nH]c1=O	-6.3%	.	3.6%	10.9%	.	-7.7%
Cc1cc(=O)[nH]c(SCC(=O)N(CCC#N)c2ccccc2)c1C#N	0.0%	-4.9	-17.8%	-21.0%	0.7	-1.5%
COc1ccc(CCNC(=O)c2cc(S(=O)(=O)N3CCCCCC3)ccc2OC)cc1OC	-5.7%	.	13.1µM*	?	.	0.8%
COc1cc2sc3cc(NCc4ccc5c(c4)OCO5)ccc3c(=O)c2cc1OC	7.3%	.	.	.	.	-1.8%
C#CCOCCOCCOCCNc1nc(N2CCN(C(=O)[C@H]([C@@H](C)CC)n3cc([C@@H](N)CC(C)C)nn3)CC2)nc(N2CCN(C(=O)[C@H]([C@@H](C)CC)n3cc([C@@H](N)CC(C)C)nn3)CC2)n1	24.9%	0.8	1.85µM*	1.65µM*	1.5	-0.7%
CCOc1ccc(/C=N/N2C(C)CCCC2C)cc1OC (stereo not drawn)	-2.9%	12.0	10.4µM*	.	-2.3	-2.2%
CCOc1c2ccoc2nc2c(OC)c(OC)ccc12	6.0%	17.6	44.2%	29.4%	17.7*	-2.3%
Oc1ccc(-c2cn3c(n2)SCC3)cc1O	?	21.4	?	.	11.1	6.1%
O=C(Nc1ccc(CN2CCOCC2)cc1)c1ccc(Br)o1	0.0%	68.7*	196.2%	65.6%	43.3*	2.1%
Cc1cc(CNC[C@H]2O[C@@H](n3ccc(=O)[nH]c3=O)[C@H](O)[C@@H]2O)no1	8.3%	.	.	.	.	.
O=C(CN1C(=O)NC(Cc2c[nH]c3ccccc23)C1=O)Nc1cccc(S(=O)(=O)N2CCOCC2)c1 (stereo not drawn)	-1.4%	-5.2	9.28µM*	?	-2.5	-0.7%
COc1ccc(C(=O)CCS(=O)(=O)c2ccc(C)cc2)cc1	3.2%	-7.6	-1.2%	-10.9%	-4.2	2.7%
COc1ccccc1OCc1cc(C(=O)N2CC3C[C@@H]4CC2C[C@H](C3)C4)no1	-7.9%	75.6*	11.9%	?	50.8*	-3.0%
C1=C(c2ccccc2)N2CCN=C2S1	-0.5%	-15.0	.	6.6%	-2.4	-2.4%
CCc1nc2c(OCc3ccc(Cl)cc3)cccn2c1N(C)C(=O)c1ccc2c(c1)OCO2	-17.8%	.	.	.	.	.
c1ccc(CCN(Cc2ccccc2)Cc2nc(C3CC3)no2)cc1	14.2%	5.0	?	?	9.1	-3.1%
CCOc1cc(-c2cc(-c3ccccc3)nc(N)c2C#N)ccc1O	-0.8%	-26.0	?	.	10.5	-3.3%
